From the supplement of paper PMC9135407
Several values for one entry are separate records, joined by “and”; a condition that tells them apart may be missing. Identical values can stand only once. Counter-ions that a name gives are not always drawn. The whole screen tested about 5,800 compounds, of which about 620 (11%) showed activity. This is one part of a sample in which actives are shown more often than they occur. A number with no mark means an inactive call.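 Rule for the calls: active = score above a cut-off or among the top three wells of a plate; in these data no inactive exceeds 0.85.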

Test system: primary human hepatic stellate cells (donor 1)
Experiment: scaled lipid accumulation score (0 = DMSO-like, 1 = nortriptyline-like); higher = stronger HSC inactivation (lipid re-accumulation), active = hit call of the paper
Details: 48 h
[1] = library stock concentration: 1 mM
[2] = library stock concentration: 3.33 mM
[3] = library stock concentration: 10 mM

## CCCCC[C@H](O)/C=C/[C@@H]1[C@H](CCCCCCC(=O)O)[C@H](O)C[C@H]1O [8-iso Prostaglandin F1.beta.]
[1]
  scaled lipid accumulation score: ≤ 0

## Cc1[nH]ccc2c1[nH]c1cc(=O)ccc12 [Harmol hydrochloride monohydrate]
  scaled lipid accumulation score: 0.689

## O=C(O)CCC/C=C\C[C@H]1C(=O)C=C[C@@H]1CC[C@@H](O)CCc1ccccc1 [17-phenyl trinor-13,14-dihydro Prostaglandin A2]
[1]
  scaled lipid accumulation score: ≤ 0

## CNCc1ccc(C)c(NC(=O)c2ccc(Nc3nc(-c4ccccc4)c4ccccc4n3)cc2)c1 [listing 1 of 2 here]
[2]
  scaled lipid accumulation score: 1.14 (active)

## Cc1cc(Nc2ccc(NC(=O)c3ccc(Nc4ccnc5ccccc45)cc3)cc2)nc(N)n1
[2]
  scaled lipid accumulation score: 0.147
[3]
  scaled lipid accumulation score: ≤ 0

## CNCc1ccc(C)c(NC(=O)c2ccc(Nc3nc(-c4ccccc4)c4ccccc4n3)cc2)c1 [listing 2 of 2 here]
[3]
  scaled lipid accumulation score: 0.17

## CCC(C)(Oc1ccc(C2(c3ccc(OC(C)(CC)C(=O)O)cc3)CCCCC2)cc1)C(=O)O (stereo unspecified) [Clinofibrate]
[2]
  scaled lipid accumulation score: ≤ 0
[3]
  scaled lipid accumulation score: ≤ 0

## CNCC[C@H](Oc1cccc2ccccc12)c1cccs1 [Duloxetine HCl]
[2]
  scaled lipid accumulation score: 0.357
[3]
  scaled lipid accumulation score: 0.796

## CNCC[C@H](Oc1cccc2ccccc12)c1cccs1 [Duloxetine]
[3]
  scaled lipid accumulation score: 1.39 (active)

## CNCCC(Oc1ccccc1OC)c1ccccc1 (stereo unspecified) [Nisoxetine hydrochloride]
  scaled lipid accumulation score: 0.246
[3]
  scaled lipid accumulation score: 0.751 and 0.328

## CN(C)[C@@H](CCOc1cccc2ccccc12)c1ccccc1 [Dapoxetine HCl]
[2]
  scaled lipid accumulation score: 0.506
[3]
  scaled lipid accumulation score: 0.625

## CNCC[C@@H](Oc1ccccc1C)c1ccccc1 [Tomoxetine hydrochloride]
[3]
  scaled lipid accumulation score: 0.484

## CNCC[C@H](Oc1cccc2ccccc12)c1cccs1.Cl [Duloxetine hydrochloride]
Library stock concentration: 6 mM
  scaled lipid accumulation score: 1.05 (active)

## CNCC[C@@H](Oc1ccccc1C)c1ccccc1 [Atomoxetine HCl]
[2]
  scaled lipid accumulation score: 0.319
[3]
  scaled lipid accumulation score: 0.514

## CNCC[C@@H](Oc1ccccc1C)c1ccccc1 [Tomoxetine]
[3]
  scaled lipid accumulation score: 0.59

## CNCC[C@@H](Oc1ccccc1C)c1ccccc1 [Atomoxetine hydrochloride]
Library stock concentration: 7.2 mM
  scaled lipid accumulation score: 0.064

## CNCC[C@H](Oc1cccc2ccccc12)c1cccs1
[3]
  scaled lipid accumulation score: 0.953 (active)

## Nc1n[nH]c(N)c1N=Nc1ccc(O)cc1 [Cdk9 Inhibitor II]
[2]
  scaled lipid accumulation score: ≤ 0

## O=C(O)Cn1c(C(=O)Nc2nc(-c3ccccc3Cl)cs2)cc2ccccc21
[3]
  scaled lipid accumulation score: ≤ -0.001

## CC1=CC(=O)C2=C(C)CC[C@@H]3[C@H](OC(=O)[C@H]3C)[C@@H]12 [Leucomisine]
  scaled lipid accumulation score: ≤ 0

## CCCCC[C@H](O)/C=C/[C@H]1C(=O)C[C@H](O)[C@@H]1CCCCCCC(=O)O [Prostaglandin D1]
[1]
  scaled lipid accumulation score: 0.018

## CCCCC[C@H](O)/C=C/[C@H]1C(=O)C=C[C@@H]1C/C=C\CCCC(=O)O [Prostaglandin J2]
[1]
  scaled lipid accumulation score: ≤ 0 and ≤ -0.021

## C[C@]1(O)C[C@@H](c2nc(-c3ccc4ccc(-c5ccccc5)nc4c3)c3c(N)nccn32)C1 [OSI-906 (Linsitinib)]
[2]
  scaled lipid accumulation score: ≤ 0
[3]
  scaled lipid accumulation score: ≤ 0

## C[C@]1(O)C[C@@H](c2nc(-c3ccc4ccc(-c5ccccc5)nc4c3)c3c(N)nccn32)C1
Library stock concentration: 80 uM
  scaled lipid accumulation score: 0.05
Library stock concentration: 400 uM
  scaled lipid accumulation score: ≤ -0.009
Library stock concentration: 2 mM
  scaled lipid accumulation score: ≤ -0.009
[3]
  scaled lipid accumulation score: ≤ -0.009

## CC1CNCCN1S(=O)(=O)c1cccc2cnccc12 (stereo unspecified)
[3]
  scaled lipid accumulation score: 0.081

## Cl.O=S(=O)(c1cccc2c(Cl)cccc12)N1CCCNCC1 [ML 9 hydrochloride]
[3]
  scaled lipid accumulation score: 0.941 (active)

## NCCCCCCCCCCNS(=O)(=O)c1cccc2c(Cl)cccc12 [A-7 hydrochloride]
[3]
  scaled lipid accumulation score: 0.41

## Cl.O=S(=O)(c1cccc2c(Cl)cccc12)N1CCCNCC1
[3]
  scaled lipid accumulation score: 0.935 (active)

## CCCCCCCC/C=C\CCCCCC(=O)OC [cis-7-Hexadecenoic Acid methyl ester]
[1]
  scaled lipid accumulation score: ≤ 0

## CNc1nc(Nc2cn(C(C)(C)C#N)nc2C)ncc1C(F)(F)F
[2]
  scaled lipid accumulation score: ≤ -0.009
[3]
  scaled lipid accumulation score: 0.132

## N[C@@H]1[C@H]2CN(c3nc4c(cc3F)c(=O)c(C(=O)O)cn4-c3ccc(F)cc3F)C[C@@H]12 [Trovafloxacin mesylate]
[3]
  scaled lipid accumulation score: 0.112

## CCCCCCCCCC(=O)NC(CN1CCOCC1)C(O)c1ccccc1 (racemic)
[1]
  scaled lipid accumulation score: ≤ -0.021

## Cc1ccc(C(=O)Cn2c3c(sc2=N)CCCC3)cc1 [Pifithrin-.alpha.]
[1]
  scaled lipid accumulation score: ≤ 0

## O=C(O)CCC/C=C\C[C@@H]1[C@@H](/C=C/[C@@H](O)CCc2cccc(C(F)(F)F)c2)[C@H](O)C[C@@H]1O [17-trifluoromethylphenyl trinor Prostaglandin F2.alpha.]
[1]
  scaled lipid accumulation score: ≤ 0

## CCN(CC)C(=O)CCC/C=C\C[C@@H]1[C@@H](/C=C/[C@@H](O)CCc2ccccc2)[C@H](O)C[C@@H]1O [17-phenyl trinor Prostaglandin F2.alpha. diethyl amide]
[1]
  scaled lipid accumulation score: ≤ 0
